A selection: hits, their analogues and other compounds. The true share with any hit is near 10%.
ALDH1A1 block – qHTS Assay for Inhibitors of Aldehyde Dehydrogenase 1 (ALDH1A1); Aldehyde dehydrogenase 1A1 (Homo sapiens), P00352; Purified ALDH1A1, NADH fluorescence, propionaldehyde substrate; 220,000 tested, 7.3% active; AID 1030, 2008; Potency, µM (doses to about 75.3 µM), inactives show top-dose activity, negative = inhibition, actives largely listed as inhibitors; active means well fitted inhibition curve with a large enough effect, not every such curve was filed as active; inconclusive means small, poorly fitted or top-dose-only effect, or another doubt; inactive means no such curve, though single readings can be large or run the other way;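 further: potency means the concentration at half of the fitted maximal effect; plate controls were no enzyme wells and a reference inhibitor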
HPGD block – qHTS Assay for Inhibitors of HPGD (15-Hydroxyprostaglandin Dehydrogenase) | 15-hydroxyprostaglandin dehydrogenase [NAD(+)] (Homo sapiens), P15428 | purified HPGD, NADH fluorescence kinetic, PGE2 substrate | Potency, µM, for the others: top-dose activity change, negative = inhibition, actives largely listed as inhibitors | 150,000 tested, 4.3% active | AID 894, 2007; active means well fitted inhibition curve with a large enough effect, not every such curve was filed as active; inconclusive means small, poorly fitted or top-dose-only effect, or another doubt; inactive means no such curve, though single readings can be large or run the other way; further: potency means the concentration at half of the fitted maximal effect
Target sequence (P15428 whole entry, looked up): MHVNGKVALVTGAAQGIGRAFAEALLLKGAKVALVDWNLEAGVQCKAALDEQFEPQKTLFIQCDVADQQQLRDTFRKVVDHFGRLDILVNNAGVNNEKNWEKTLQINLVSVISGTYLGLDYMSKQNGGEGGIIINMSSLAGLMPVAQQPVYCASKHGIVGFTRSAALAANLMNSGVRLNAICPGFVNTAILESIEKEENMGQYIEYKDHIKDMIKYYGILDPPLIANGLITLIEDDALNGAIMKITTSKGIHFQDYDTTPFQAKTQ
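NADH formation kinetics: reaction with 30 uM PGE2 and 1 mM NAD+ (final), 20 nM enzyme, Tris-HCl pH 8 with Tween 20, after 15 min compound preincubation at room temperature. Fluorescence change, last versus first of five reads.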
12-hLO inh – qHTS Assay for Inhibitors of 12-hLO (12-human lipoxygenase); Potency, µM (top dose mostly 57.1 µM), without a hit: at the top dose activity change, negative = inhibition, most hits filed as inhibitors; AID 1452, 2008; purified 12-hLO, xylenol orange hydroperoxide absorbance; 150,000 tested, 0.12% active; further: potency means the concentration at half of the fitted maximal effect; nearly all actives have a fitted effect of over 55% in size
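Hydroperoxide formation by human 12-lipoxygenase from 40 uM arachidonic acid was followed colorimetrically via ferric-xylenol orange complex, using the 573/405 nm absorbance ratio. Enzyme concentration was 150 nM, with 30 min reaction at room temperature.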
GLA inh pH 4.5 – qHTS Assay for Inhibitors of Human alpha-Galactosidase at pH 4.5 | purified enzyme, 4-MU-alpha-Gal fluorescence, pH 4.5 | 230,000 tested, under 10 active | activity change, negative = inhibition, % at 105 µM | Alpha-galactosidase A (Homo sapiens), P06280;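 further: 0% = full activity with enzyme and -100% = basal without enzyme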
aGal spleen mod – qHTS Assay for Inhibitors and Activators of Human alpha-Galactosidase From Spleen Homogenate | Potency, µM (top dose mostly 80 µM), for inactives: at the top dose activity change, negative = inhibition, actives largely listed as inhibitors | 240,000 tested, 0.008% active | AID 2107, 2009 | human spleen homogenate, 4MU-alpha-Gal fluorescence, 40 min;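 further: potency means the concentration at half of the fitted maximal effect; 0% = enzyme with vehicle and -100% = no enzyme basal signal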
Target sequence (P06280 32-429 limits assumed): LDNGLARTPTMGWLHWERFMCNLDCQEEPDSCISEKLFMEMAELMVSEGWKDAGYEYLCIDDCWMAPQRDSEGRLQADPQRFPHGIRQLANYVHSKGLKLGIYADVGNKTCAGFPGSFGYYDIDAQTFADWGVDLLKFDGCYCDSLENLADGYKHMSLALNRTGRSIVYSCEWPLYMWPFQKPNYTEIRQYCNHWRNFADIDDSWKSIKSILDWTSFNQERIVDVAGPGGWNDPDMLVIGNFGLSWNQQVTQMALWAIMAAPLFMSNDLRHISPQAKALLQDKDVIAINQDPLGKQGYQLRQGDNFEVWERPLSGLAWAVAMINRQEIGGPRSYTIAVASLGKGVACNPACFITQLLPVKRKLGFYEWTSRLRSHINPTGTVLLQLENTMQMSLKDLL
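qHTS titration in buffer at pH 5.0. Alpha-galactosidase activity in spleen homogenate was measured via 4-methylumbelliferone release from 1 mM fluorogenic substrate after 40 min at 37C and a pH 10 stop. AC50 came from Hill fits of control-normalized data.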
PNC inhibitor – High Content Assay for Compounds that inhibit the Assembly of the Perinucleolar Compartment; PC3M PTB-GFP, PNC prevalence imaging, 16 h; hits give low values; activity change (PNC), negative = inhibition, % at 10 µM; 140,000 tested, 3.1% active; AID 2417, 2010;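 active means readout at or below -70, meaning at least 70% loss of cells showing the perinucleolar compartment, a nuclear body marking cancer cells; inconclusive means readout between -30 and a set limit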;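 further: plate controls were DMSO wells for no effect and camptothecin positive control wells for full effect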
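Compounds are pinned in duplicate onto adhered PC3M cells stably expressing GFP-tagged PTB and incubated 16 h at 37 C. Cells are then fixed, nuclei stained with Hoechst, and PNC-positive cells counted.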
The depositor's hits bear a star; ? = inconclusive; . = not tested or not shown; [ ] = dose if it differs, or a comment. Unless noted, the call rests on the fitted dose curve; in most records, active means well fitted curve in the direction sought with a large enough effect; inconclusive means small, poorly fitted or top-dose-only effect, or another doubt; inactive means no such curve, though single readings can be large; an effect the other way counts as inactive or inconclusive. Unless noted, on the % scale 0 is the no-effect control and ±100 the full control effect.

SMILES	ALDH1A1 block	HPGD block	12-hLO inh	GLA inh pH 4.5	aGal spleen mod	PNC inhibitor
COc1ccc2[nH]cc(CCNc3ncnc4ccc(-c5cccc(C#N)c5)cc34)c2c1	-6.7%	.	.	.	-1.2%	.
CC(C)CCNC(=O)CCCc1ccccc1	3.8%	.	.	-3.4	9.9%	.
CCn1c([N+](=O)[O-])nc2c1c(=O)[nH]c(=O)n2C	15.8µM*	.	.	-6.0	-6.7%	.
CC[C@@H](CS(=O)(=O)O)[N+](=O)[O-]	7.9%[13.5 µM]	-2.5%	3.9%[11.4 µM]	.	.	.
Cc1cc(C)nc(-n2nc(C)cc2NC(=O)CN2CCCC2)n1	?	.	.	-2.0	2.1%	.
Cn1c(=O)cc(SCC(=O)NCC2CCCO2)c2ccc(Cl)cc21 (stereo not given)	-8.3%	14.1µM*	-4.2%	1.0	1.9%	-10.5
CC(C)c1cc(NC(=O)CSc2nnc(-c3ccccc3F)n2C)on1	?	-1.0%	-2.8%	3.4	2.2%	-100.0*
Cc1cc(C)c2cc(CN(CCO)Cc3nnnn3Cc3ccc(F)cc3)c(=O)[nH]c2c1	12.6µM*	2.8%	5.9%	-1.6	0.6%	-18.0
Cc1noc(C)c1CSc1ccccc1C(=O)N1CCN(c2ccccc2)CC1	?	-13.8%	0.4%	-14.8	8.9%	-100.0*
COc1cc(CNc2ccc3c(c2)CCC3)cc(OC)c1O	20µM*	-27.2%	-6.8%	3.1	-9.8%	-20.4
Cc1ccc(S(=O)(=O)N2CCN(C(C)C(=O)Nc3ccccc3-c3ccccc3)CC2)cc1 (stereo not given)	7.94µM*	-0.2%	5.0%	0.8	-1.4%	-25.2
Cn1c(=S)[nH]c2ccccc21	-14.6%	-23.5%	-1.4%	1.9	8.8%	27.6
COc1ccc2c(c1)CC/C(=C\C=C\c1ccccc1)C2=O	28.2µM*	-20.6%	-4.0%	-7.8	6.1%	-16.7
Cc1ccccc1-n1nnnc1SCc1ncc(-c2ccccc2)o1	10µM*	-17.6%	-19.1%	-10.7	-17.4%	-22.8
N/C(=N\OC(=O)c1ccccc1Cl)c1ccccc1	-10.3%	11.2µM*	0.9%	-6.7	-5.9%	78.7
Cc1ccc(Nc2nc(N)nc(CN3CCN(C)CC3)n2)cc1C	9.3%	-4.6%	-0.1%	1.0	-2.1%	?
O=C(c1nc2ccc([N+](=O)[O-])cc2[nH]c1=O)[C@@H](O)c1ccc2c(c1)OCO2	1.6%[13.5 µM]	-2.9%	-2.6%[11.4 µM]	.	.	.
OCCNc1nc(-c2cccnc2)nc2ccccc12	25.1µM*	?	-4.9%	-4.0	-9.3%	?
COc1ccc(C(=O)NC(=S)Nc2nnn(C)n2)cc1	11.2µM*	-29.6%	0.4%	-4.2	9.2%	-8.4
COc1ccc(OC)c(C2CC(=O)N3CN(c4ccccc4)CSC3=C2C#N)c1 (stereo not given)	7.94µM*	7.08µM*	?	-17.4	0.8%	34.5
COc1cc(/C(C)=N/NC(=O)CSc2nncn2C)ccc1OCc1ccccc1Cl	5.01µM*	-22.3%	-1.7%	-0.1	-0.4%	-7.7
Cc1nc(C(F)(F)F)c(C(=O)N/N=C(\N)c2ccccn2)s1	3.9%	.	.	-8.1	-1.7%	.
O=C(CNCc1cccc2ccccc12)Nc1ccccc1[N+](=O)[O-]	?	.	.	4.8	0.7%	.
O=C(NC1CCCCC1)c1cc2nc3c(c(C(F)(F)F)n2n1)CCCC3	?	28.2µM*	4.6%	-9.4	-5.6%	-29.2
CCN(CC)Cc1c(C(=O)N2CCc3ccccc3C2)nc2ccc(Cl)cn12	12.6µM*	.	.	-2.3	-3.5%	.
SMILES	ALDH1A1 block	HPGD block	12-hLO inh	GLA inh pH 4.5	aGal spleen mod	PNC inhibitor
NC(=O)c1c(NC(=O)COC(=O)CSc2nnc(-c3ccc(Cl)cc3)o2)sc2c1CCC2	-15.2%	?	-13.6%	2.4	2.9%	95.2
CCOC(=O)Nc1cc(Br)c2c(c1)OCCO2	2.3%	14.1µM*	-5.7%	-3.6	14.9%	15.0
O=C1CCCCCC1C1(O)C(=O)Nc2ccccc21 (stereo not given)	-0.1%	-9.7%	1.5%	-10.1	6.7%	-27.5
CC(=NC1CCCCC1)c1ccccc1O	?	-6.9%	-13.6%[11.4 µM]	.	.	.
COc1ccc(C2C(C(=O)c3ccco3)=C(O)C(=O)N2CCOCCO)cc1OC (stereo not given)	20µM*	-24.3%	-14.6%	-23.5	-8.1%	24.9
CCOC(=O)C1=C(C)C(c2ccccc2OC)NC(=S)N1 (stereo not given)	3.55µM*	-9.6%	-8.7%	-4.1	10.3%	?
O=C(c1ccccc1)N1CCN(c2ncnc3c2cnn3-c2ccccc2)CC1	?	-8.5%	2.3%	2.5	5.6%	15.1
COc1ccccc1NC(=O)C1=C(C)Nc2nnnn2C1c1ccccn1 (stereo not given)	12.6µM*	-3.0%	2.9%	-6.7	-1.8%	-25.4
CC1Nc2ccccc2C(=O)N1NC(=O)c1ccc(Br)cc1 (stereo not given)	-1.4%	.	.	8.4	-3.6%	.
O=C(CSc1nc2ccccc2s1)Nc1ccc2c(c1)oc1ccccc12	25.1µM*	-14.0%	-3.6%	-4.1	-9.5%	31.0
O=C(CCc1nnc(CCc2ccccc2)o1)NC(c1cccnc1)C(F)(F)F (stereo not given)	.	.	.	0.4	-0.9%	.
CC(Oc1cc(Cl)ccc1Cl)C(=O)N/N=C\c1ccnn1C (stereo not given)	14.6%	2.6%	2.4%	-0.9	-17.5%	-109.0*
COC(=O)c1ccc2c(=O)n(CCN3CCOCC3)c(=S)[nH]c2c1	3.98µM*	-6.0%	-0.8%	2.3	4.2%	-100.5*
COc1ccc(C(=O)NNC(=S)NC(=O)c2cc(-c3ccccc3)nc3ccccc23)cc1	-12.1%	-8.4%	?	-1.3	5.3%	84.7
CCN(CC(=O)Nc1sc2c(c1C#N)CCCC2)Cc1nc2ccccc2c(=O)[nH]1	?	.	.	-4.0	5.2%	.
CCCC[C@H](NC(=O)[C@H](CO)NC(=O)[C@H](Cc1ccc(O)cc1)NC(=O)[C@H](CO)NC(C)=O)C(=O)N[C@@H](CCC(=O)O)C(=O)N[C@@H](Cc1cnc[nH]1)C(=O)N[C@H](Cc1ccccc1)C(=O)N[C@@H](CCCNC(=N)N)C(=O)N[C@@H](Cc1c[nH]c2ccccc12)C(=O)NCC(=O)N[C@@H](CCCCN)C(=O)N1CCC[C@H]1C(=O)N[C@H](C(N)=O)C(C)C	.	.	.	.	3.4%	.
CCCCN(CCCC)S(=O)(=O)c1ccc(NC(=O)CN2CCOCC2)cc1	12.6µM*	-16.5%	1.0%	-12.3	5.9%	-7.9
COc1ccc(C(=O)OCC(=O)NCc2ccc3c(c2)OCO3)cc1[N+](=O)[O-]	5.01µM*	-2.1%	-1.4%	-1.5	3.2%	-106.6*
CC(Sc1nnc2ccccn12)C(N)=O (stereo not given)	11.8%	.	.	0.5	-23.4%	.
S=C1Cc2ccccc2N1	.	.	.	0.4	5.7%	.
Cc1ccc(C)c(Cn2cnc3c(cnn3C(C)(C)C)c2=O)c1	?	22.4µM*	-8.1%	-0.5	0.9%	-0.8
O=C1CCCC2=C1C(c1ccco1)Nc1ccc(C(=O)c3ccccc3)cc1N2 (stereo not given)	20µM*	-28.4%	-18.4%	-14.0	-5.3%	?
